Bioassay records deposited in PubChem by several laboratories.
aSyn UTR inh – MLPCN primary screen, SNCA 5' untranslated region. AID 1813. 300,000 compounds, 0.82% hits. inhibition, % (tested at 7.5 µM). alpha-synuclein 5'UTR reporter, inhibitor activity; in the data active = inhibition above about 60%;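 note: H4 neuroglioblastoma cells stably carrying SNCA 5'UTR luciferase fusion; 0% = DMSO wells and 100% = positive control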
KLF5 inhibitor – kruppel-like factor 5 inhibition. DLD-1 KLF5 promoter-luciferase reporter, luminescence. inhibition, % at 5 µM. 290,000 compounds, 0.23% hits. AID 1700;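 active = inhibition above a per-plate limit of that plate's mean compound inhibition plus 3 SD, cut at about 60% in these data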;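 note: 0% = DMSO wells and 100% = LY294002 at 200 µM; higher means less KLF5 promoter-driven luciferase light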
697 NFkB inh – inhibitors of the PMA/ionomycin-induced NF-kB reporter in 697 B cells; 697 B-cell NF-kB luciferase reporter, 16 h; 330,000 compounds, 0.33% hits; inhibition, % at 4 µM; in the data active = inhibition above about 35%
TMEM16A act – activators or potentiators of mouse TMEM16A chloride channel; Q8BHY3; HEK293 TMEM16A/YFP-H148Q/I152L, iodide quench fluorescence; active compounds read low; B-score at 10 µM; 340,000 compounds, 0.3% hits; AID 623877;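 active = fluorescence-ratio B-score plate-corrected deviation score at least 3 library SD below zero, with starting fluorescence score within 5 deviations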;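 note: channel opened by trigger with iodide after compound preincubation; score built on the fluorescence ratio of max minus min over baseline; more negative score means more quench and so TMEM16A activation or potentiation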
Target sequence (Q8BHY3 whole entry, looked up): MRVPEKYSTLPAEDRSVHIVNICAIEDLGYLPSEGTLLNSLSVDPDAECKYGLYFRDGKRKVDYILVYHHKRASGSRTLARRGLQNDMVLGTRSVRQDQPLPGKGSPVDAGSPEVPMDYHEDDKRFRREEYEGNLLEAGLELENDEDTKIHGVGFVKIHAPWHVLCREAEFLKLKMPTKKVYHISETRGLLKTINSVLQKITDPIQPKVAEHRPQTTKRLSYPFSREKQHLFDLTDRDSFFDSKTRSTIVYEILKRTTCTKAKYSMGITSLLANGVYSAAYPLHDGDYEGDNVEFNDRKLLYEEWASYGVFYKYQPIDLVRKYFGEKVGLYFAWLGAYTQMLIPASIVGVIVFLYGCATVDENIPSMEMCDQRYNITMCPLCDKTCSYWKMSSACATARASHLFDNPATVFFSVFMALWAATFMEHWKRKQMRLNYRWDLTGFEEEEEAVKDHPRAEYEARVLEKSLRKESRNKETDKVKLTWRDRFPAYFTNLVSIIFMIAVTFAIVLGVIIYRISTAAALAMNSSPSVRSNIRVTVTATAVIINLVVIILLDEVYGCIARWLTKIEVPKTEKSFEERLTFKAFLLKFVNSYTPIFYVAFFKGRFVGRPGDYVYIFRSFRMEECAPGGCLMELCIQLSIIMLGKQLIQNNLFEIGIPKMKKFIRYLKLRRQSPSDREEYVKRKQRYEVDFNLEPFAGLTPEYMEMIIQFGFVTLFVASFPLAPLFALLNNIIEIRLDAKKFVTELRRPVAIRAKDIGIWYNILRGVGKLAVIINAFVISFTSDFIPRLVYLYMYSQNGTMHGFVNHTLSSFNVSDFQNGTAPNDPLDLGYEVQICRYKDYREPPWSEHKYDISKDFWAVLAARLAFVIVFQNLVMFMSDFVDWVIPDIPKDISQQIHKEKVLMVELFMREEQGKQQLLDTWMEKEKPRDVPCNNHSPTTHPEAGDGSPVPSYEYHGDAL
TMEM16A inh – mouse TMEM16A channel inhibition, primary screen | HEK293 TMEM16A/YFP iodide influx fluorescence, ionomycin | Q8BHY3 | 310,000 compounds, 1.2% hits | normalized B-score (activity score, 25-100; higher = stronger inhibition) at 10 µM;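 active = ratio plate-corrected score three or more library SD toward inhibition, starting fluorescence score within five deviations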;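 note: score derived from kinetic fluorescence span divided by baseline fluorescence per well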
Jurkat NFkB inh – lowers PMA/ionomycin-induced NF-kB signal in Jurkat cells; 330,000 compounds, 0.53% hits; inhibition, % at 4 µM; PMA/ionomycin-induced NF-kB luciferase reporter, luminescence; AID 435003; in the data active = inhibition above about 50%
Jurkat NFkB conf – lowers PMA/ionomycin-induced NF-kB signal in Jurkat cells; shares compounds with Jurkat NFkB inh; Jurkat NF-kB luciferase, 16 h; inhibition, % at 4 µM; 2,700 compounds, 27% hits; AID 435020;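 active = inhibition reaching about 45% at 4 µM in either replicate, limit read from the data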;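 note: plate controls were PMA/ionomycin stimulated DMSO wells for no effect and unstimulated DMSO wells for full effect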
* hit, by the source's call; i = inactive; nt = not tested or not shown. The list is not random: actives were taken first. Their share in the collection is about 2.5%.

SMILES | aSyn UTR inh | KLF5 inhibitor | 697 NFkB inh | TMEM16A act | TMEM16A inh | Jurkat NFkB inh | Jurkat NFkB conf
COc1ccc2c(CC(=O)NC(Cc3ccc(Cl)cc3)C(=O)O)cc(=O)oc2c1C (stereo unspecified) | -0.6 | -56.8 | 3.0 | i | i | 7.1 | nt
CCCCS(=O)(=O)/C=C\C1C2C=CC(C2)C1S(=O)(=O)CCCC (stereo unspecified) | -34.5 | 2.0 | 15.5 | i | i | 2.9 | nt
Oc1ccc(N=Nc2ccc3c(c2)OCCO3)c2ncccc12 | 39.5 | 40.2 | -152.8 | i | i | 27.5 | nt
CCN(Cc1cc(OC)c(OC)c(OC)c1)C(=S)Nc1cccc(SC)c1 | 9.7 | -28.8 | -5.2 | i | i | 1.6 | nt
Cc1cc(N2CCN(Cc3cn(C)nc3-c3cccc(Cl)c3)CC2)cc(C)n1 | 71.6* | -20.8 | -23.3 | i | i | 61.6* | 5.4
COc1ccc(-c2nc3cc([N+](=O)[O-])ccc3o2)cc1 | -231.4 | -59.3 | -245.6 | i | i | -170.1 | -122.0
N#C/C(=C/C1=C(N2CCOCC2)C(=C/c2ccc(Cl)cc2)/CC1)C(=O)Nc1ccccc1F | nt | nt | nt | i | nt | nt | nt
COC(=O)c1c(NC(=O)c2ccc([N+](=O)[O-])o2)sc2c1CCN(C(C)C)C2 | 104.9* | -0.2 | -85.6 | i | i | 66.5* | 43.2
COc1cccc(NC(=O)CSc2nc3ccccc3cc2Cc2ccccc2)c1 | 21.7 | -6.2 | 3.8 | i | i | 12.9 | nt
O=C(Nc1c(C(=O)N2CCOCC2)oc2ccccc12)c1ccccc1Cl | 0.5 | -35.3 | -7.6 | i | i | -20.3 | nt
CC(=O)c1cccc(Nc2nc(-c3ccccc3)cs2)c1 | -144.9 | -137.3 | -221.5 | i | i | -265.2 | -103.0
Cc1ccccc1Nc1nc(N)c2ccccc2n1 | -9.5 | -6.8 | -100.9 | i | i | -142.2 | nt
COc1nc(-c2cccs2)cc(-c2ccc(C)cc2)c1C#N | 28.9 | -8.5 | -28.7 | i | i | 57.0* | 19.4
N#CC1(C(N)=O)OC12CCS(=O)(=O)c1ccccc12 (stereo unspecified) | nt | nt | nt | i | nt | nt | nt
CC(=O)Oc1ccc(OC(C)=O)c2c1CC(C)=C(C)C2 | 1.8 | -18.5 | -25.5 | i | i | 7.4 | nt
O=C(Nc1nc(-c2ccc(S(=O)(=O)N3CCOCC3)cc2)cs1)c1ccccc1 | 9.8 | -13.4 | -36.5 | i | i | 30.0 | nt
COC(=O)c1ccccc1NC(=O)CSc1nc(C)cc(C)n1 | -6.5 | -27.8 | -2.5 | i | i | 13.0 | nt
CCOc1ccccc1C1CC(=O)Nc2cc(OC)c(OC)c(OC)c21 (stereo unspecified) | 26.8 | -48.5 | 26.7 | i | i | -6.7 | nt
Cc1[nH]c2ccccc2c1/C=N/NC(=O)c1cc(-c2ccncc2)nc2ccccc12 | 32.5 | 29.6 | 8.1 | i | i | 55.7* | 12.1
C#CCOCCOCCOCCNc1nc(N2CCN(C(=O)CCCCCCCCCCNC(=O)Cn3cc(CCCCCN)nn3)CC2)nc(N2CCN(C(=O)CCCCCCCCCCNC(=O)Cn3cc(CCCCCN)nn3)CC2)n1 | nt | nt | -19.8 | i | i | -12.7 | nt
NCCCNc1nc(N)c([N+](=O)[O-])c(NC2CCCCC2)n1 | 49.1 | 54.8 | -65.8 | i | i | 90.8* | 19.7
O=C(CN1C(=O)NC(c2ccc(F)cc2)C1=O)Nc1ccc2c(c1)OCCO2 (stereo unspecified) | nt | nt | 12.0 | i | nt | 2.8 | nt
c1ccc(-c2cc(-c3ccccc3)on2)cc1 | -152.5 | -141.7 | -205.8 | i | i | -208.6 | -150.9
O=C(OCc1ccc(Cl)c(Cl)c1)c1ccc[nH]1 | -82.5 | -74.9 | -42.2 | i | i | -34.8 | nt
COc1ccc2cc(-c3ccsc3)ncc2c1 | nt | nt | -156.5 | i | nt | -150.6 | -92.2
SMILES | aSyn UTR inh | KLF5 inhibitor | 697 NFkB inh | TMEM16A act | TMEM16A inh | Jurkat NFkB inh | Jurkat NFkB conf
COc1ccc(-c2cc(C(=O)NCC(C)C)no2)cc1 | -99.3 | -140.8 | -137.9 | i | i | -157.2 | -90.2
O=C1C2C3C=CC(O3)C2C(=O)N1N=Cc1cccc2ccccc12 (stereo unspecified) | nt | nt | nt | i | nt | nt | nt
Cc1cc(C)nc(SCC(=O)Nc2ccnc3ccccc23)n1 | -23.9 | 13.0 | 23.3 | i | i | 63.9* | 64.7*
Cc1cc2nnc(SCC(=O)NCc3cccs3)n2c2ccccc12 | -27.3 | 42.3 | -22.2 | i | i | 46.0 | nt
CC(C(Sc1ccccc1N)c1ccccc1)[N+](=O)[O-] (stereo unspecified) | -82.8 | -17.0 | -9.2 | i | i | -13.3 | nt
COc1ccc(-n2nnnc2-c2ccccc2)cc1 | 19.2 | 37.6 | -77.1 | i | i | 52.8* | 57.6*
Cc1cc2nc(-c3ccc(SCC(=O)Nc4ccc5c(c4)OCCO5)nc3)[nH]c2cc1C | -207.0 | -21.3 | -34.2 | i | i | -121.3 | nt
O=C(C(c1ccccc1)C(O)c1ccccc1)N1CCOCC1 (stereo unspecified) | nt | nt | nt | i | nt | nt | nt
Cc1cccc(C(=O)NC(=S)NNC(=O)COc2ccc(Cl)cc2)c1 | -11.2 | 9.0 | 2.6 | i | nt | -13.5 | nt
O=C(OCc1nnc(-c2ccccc2)o1)C1CCN(C(=O)c2ccc(Cl)cc2)CC1 | nt | nt | 10.0 | i | nt | 5.1 | nt
COc1ccc(C(C)=O)cc1COc1cccnc1[N+](=O)[O-] | -52.7 | 14.3 | -17.6 | i | i | 54.5* | 1.3
O=C1CN(C(=O)COC(=O)c2ccccc2Br)c2ccccc2N1 | nt | nt | -5.5 | i | nt | 0.9 | nt
COc1ccc(-c2cn3cc(Cl)ccc3n2)cc1OC | -239.0 | -0.1 | -116.5 | i | i | -74.3 | nt
O=C(O)Cc1ccc(O)c(O)c1 | 6.3 | nt | 4.3 | i | i | 8.9 | nt
C/C(=N\NC(=O)c1ccc(OC2OCCOC2Oc2ccc(C(=O)N/N=C(\C)c3ccncc3)cc2)cc1)c1ccncc1 (stereo unspecified) | 29.9 | -34.4 | -46.5 | i | i | 51.8* | 8.1
O=c1[nH]c(/C=C/c2ccccc2Cl)nc2ccccc12 | -264.5 | -49.9 | -173.5 | i | i | -62.6 | nt
Cc1ccc(C(=O)NCCNC(=O)COc2ccccc2Cl)cn1 | 8.6 | -17.9 | 13.9 | i | i | 5.3 | nt
O=C(Nc1ccccc1)c1ccc(-c2ccccc2)s1 | -214.8 | -15.9 | 9.1 | i | i | -193.8 | -65.8
COc1ccc2[nH]c(=O)c(CN(Cc3cccs3)S(=O)(=O)c3c(C)ccc4nsnc34)cc2c1 | 89.3* | -15.2 | -51.1 | i | i | 56.7* | 27.0
CCOC(=O)c1sc(NC(=O)CSc2nc(-c3ccco3)cc(C(F)(F)F)n2)c(C(=O)OC)c1C | 20.6 | -9.5 | 12.5 | i | i | -27.4 | nt
Nc1nc(CSc2nc3ccccc3s2)nc(N2CCOCC2)n1 | -1.6 | -10.1 | -10.2 | i | i | -7.9 | nt
